From PubChem BioAssay AID1159580 (chemical genetic matrix, 2015)
Where “and” joins values, the source holds several entries; their conditions need not be identical. Identical values can stand only once. About 2,000 (36%) of roughly 5,500 compounds were called active. Inconclusive results (about 18%) are left out. Cut-off read from the data, not from the text of the source: active = normalized growth mostly below about 0.91 (no sharp cut-off); inconclusive = no clear call, values can overlap the other calls; inactive = mostly above about 0.92. Some of the results follow.

Experiment: chemical genetic growth profiling, strain panel (AID 1159580);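 note: tested at 20 µM; growth read once vehicle control cultures reached saturation at 30 °C; 1 = growth at the plate median or of vehicle wells; lower values mean less growth of the strain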
Conditions: S. cerevisiae deletion strains, growth OD

Measured: normalized growth

CC(CCC(=O)O)[C@H]1CCC2C3CC[C@@H]4CC(=O)CC[C@]4(C)C3C=C[C@@]21C (some centres not stated)
active: locus YDL035C, strain GPR1, active compounds read low 0.832 | locus YGL078C, strain dbp3, active compounds read low 0.87 | locus YKL009W, strain mrt4, active compounds read low 0.809 | locus YOR184W, strain ser1, active compounds read low 0.795
inactive: locus YBR021W, strain FUR4, active compounds read low 0.906 | locus YBR229C, strain ROT2, active compounds read low 1.03 | locus YCL029C, strain bik1, active compounds read low 0.984 | locus YDL074C, strain BRE1, active compounds read low 0.992 | locus YDL101C, strain DUN1, active compounds read low 1.02 | locus YDL185W, strain tfp1, active compounds read low 1.02 | locus YDL192W, strain arf1, active compounds read low 1 | locus YDR101C, strain arx1, active compounds read low 0.967 | locus YDR162C, strain NBP2, active compounds read low 0.999 | locus YDR318W, strain mcm21, active compounds read low 0.982 | locus YDR388W, active compounds read low 1.01 | locus YDR502C, strain sam2, active compounds read low 0.928 | locus YEL061C, strain CIN8, active compounds read low 1.03 | locus YER110C, active compounds read low 1.05 | locus YER155C, strain BEM2, active compounds read low 1.06 | locus YER167W, strain BCK2, active compounds read low 1.05 | locus YGL086W, strain mad1, active compounds read low 0.971 | locus YGL248W, strain PDE1, active compounds read low 0.963 | locus YGR078C, strain PAC10, active compounds read low 1.02 | locus YGR135W, strain pre9, active compounds read low 0.953 | locus YGR229C, strain SMI1, active compounds read low 0.904 | locus YGR252W, strain gcn5, active compounds read low 0.779 | locus YHR030C, strain SLT2, active compounds read low 1.06 and 0.918 | locus YHR079C, strain IRE1 (second series), active compounds read low 1.03 | locus YHR079C, strain IRE1, active compounds read low 0.944 | locus YHR094C, strain hxt1, active compounds read low 1.03 | locus YHR129C, strain ARP1, active compounds read low 1.04 | locus YHR200W, strain rpn10, active compounds read low 1.03 | locus YIL066C, strain RNR3, active compounds read low 1.02 | locus YIL073C, strain SPO22, active compounds read low 0.955 | locus YIL125W, strain kgd1, active compounds read low 0.98 | locus YIR030C, strain dcg1, active compounds read low 1.02 | locus YJL095W, strain BCK1, active compounds read low 0.959 and 0.937 | locus YJL134W, strain LCB3, active compounds read low 1.05 | locus YJL168C, strain set2, active compounds read low 1.03 | locus YJL187C, strain SWE1 (second series), active compounds read low 0.986 | locus YJR043C, strain POL32, active compounds read low 0.985 | locus YJR066W, strain TOR1, active compounds read low 0.893 | locus YKL068W, active compounds read low 1.04 | locus YKL085W, strain MDH1 (second series), active compounds read low 1.03 | locus YKL085W, strain MDH1, active compounds read low 1.03 | locus YKL190W, strain CNB1, active compounds read low 1.04 | locus YKR001C, strain vps1, active compounds read low 0.955 | locus YLR039C, strain RIC1, active compounds read low 0.953 | locus YLR058C, strain SHM2, active compounds read low 1.01 | locus YLR102C, strain apc9, active compounds read low 1.03 | locus YLR113W, strain HOG1, active compounds read low 0.882 | locus YLR262C, strain YPT6, active compounds read low 0.895 | locus YLR268W, strain sec22, active compounds read low 0.949 | locus YLR330W, strain CHS5, active compounds read low 1.04 | locus YLR342W, strain FKS1 (second series), active compounds read low 0.87 | locus YLR371W, strain rom2, active compounds read low 1.05 | locus YLR418C, strain cdc73, active compounds read low 0.889 | locus YML016C, strain PPZ1, active compounds read low 1.04 | locus YML032C, strain rad52, active compounds read low 0.959 | locus YML124C, strain tub3, active compounds read low 1.04 | locus YMR078C, strain ctf18, active compounds read low 1.03 | locus YMR223W, strain ubp8, active compounds read low 0.969 | locus YMR307W, strain GAS1, active compounds read low 0.875 | locus YNL067W, strain RPL9B, active compounds read low 0.971 | locus YNL153C, strain GIM3, active compounds read low 0.966 | locus YNL183C, strain NPR1, active compounds read low 0.883 | locus YNL233W, strain BNI4, active compounds read low 1.02 | locus YNL250W, strain rad50, active compounds read low 1 | locus YNL271C, strain bni1, active compounds read low 0.992 | locus YNL298W, strain CLA4, active compounds read low 0.926 | locus YNL307C, strain MCK1, active compounds read low 1.02 | locus YNL322C, strain KRE1, active compounds read low 1.04 | locus YNR052C, strain pop2, active compounds read low 0.931 | locus YOL006C, strain TOP1, active compounds read low 0.944 | locus YOL012C, strain htz1 1.95 | locus YOL147C, strain pex11, active compounds read low 1.03 | locus YOR061W, strain CKA2, active compounds read low 1.01 | locus YOR069W, strain VPS5, active compounds read low 1.02 | locus YOR136W, strain idh2, active compounds read low 1.03 | locus YOR144C, strain elg1, active compounds read low 0.988 | locus YOR231W, strain MKK1, active compounds read low 0.913 | locus YOR316C, strain cot1, active compounds read low 1.03 | locus YPL055C, strain LGE1, active compounds read low 1.01 | locus YPL241C, strain CIN2, active compounds read low 1.04 | locus YPL256C, strain CLN2, active compounds read low 0.963 | locus YPR119W, strain clb2, active compounds read low 1.05 | locus YPR141C, strain kar3, active compounds read low 1.05 | locus YPR163C, strain tif3, active compounds read low 1 | locus YPR167C, strain met16, active compounds read low 1.01 | strain wtn01, active compounds read low 0.931

CC(CCC(=O)O)[C@H]1CCC2C3CC[C@@H]4C[C@H](O)CC[C@]4(C)C3C=C[C@@]21C (some centres not stated)
inactive: locus YAL021C, strain ccr4, active compounds read low 0.968 | locus YAL030W, strain snc1, active compounds read low 1.01 | locus YBL061C, strain skt5, active compounds read low 1.01 | locus YBR009C, strain hhf1, active compounds read low 0.964 | locus YBR023C, strain chs3, active compounds read low 0.95 | locus YBR171W, strain sec66, active compounds read low 0.976 | locus YBR231C, strain swc5, active compounds read low 1.02 | locus YBR279W, strain paf1, active compounds read low 0.972 | locus YCL011C, strain gbp2, active compounds read low 0.994 | locus YCL016C, strain dcc1, active compounds read low 0.962 | locus YCL061C, strain MRC1, active compounds read low 0.989 | locus YCL069W, strain vba3, active compounds read low 0.997 | locus YCR088W, strain abp1, active compounds read low 1.02 | locus YDL005C, strain med2, active compounds read low 0.992 | locus YDL040C, strain nat1, active compounds read low 1.01 | locus YDR001C, strain nth1, active compounds read low 1.01 | locus YDR069C, strain doa4, active compounds read low 1 | locus YDR159W, strain sac3, active compounds read low 0.948 | locus YDR297W, strain sur2, active compounds read low 1 | locus YDR334W, strain swr1, active compounds read low 0.991 | locus YDR335W, strain msn5, active compounds read low 0.969 | locus YEL003W, strain gim4, active compounds read low 0.968 | locus YEL037C, strain rad23, active compounds read low 0.995 | locus YEL061C, strain CIN8 (second series), active compounds read low 1.01 | locus YER015W, strain faa2, active compounds read low 1.01 | locus YER016W, strain bim1, active compounds read low 0.999 | locus YER111C, strain swi4, active compounds read low 1 | locus YER155C, strain BEM2 (second series), active compounds read low 1.08 | locus YFR010W, strain ubp6, active compounds read low 0.987 | locus YGL167C, strain pmr1, active compounds read low 0.989 | locus YGL227W, strain vid30, active compounds read low 1.03 | locus YGL240W, strain doc1, active compounds read low 0.982 | locus YGL253W, strain hxk2, active compounds read low 0.955 | locus YHR013C, strain ard1, active compounds read low 0.973 | locus YHR027C, strain rpn1, active compounds read low 0.996 | locus YJL092W, strain hpr5, active compounds read low 0.986 | locus YJL095W, strain BCK1 (second series), active compounds read low 1 | locus YJL115W, strain asf1, active compounds read low 1.01 | locus YJL129C, strain trk1, active compounds read low 0.879 | locus YJL154C, strain vps35, active compounds read low 1.03 | locus YJL187C, strain SWE1, active compounds read low 0.972 | locus YKR026C, strain gcn3, active compounds read low 1.03 | locus YKR091W, strain srl3, active compounds read low 1.01 | locus YLL001W, strain dnm1, active compounds read low 1 | locus YLL026W, active compounds read low 1.01 | locus YLL041C, strain sdh2, active compounds read low 1 | locus YLR027C, strain aat2, active compounds read low 0.944 | locus YLR258W, strain gsy2, active compounds read low 0.998 | locus YLR342W, strain FKS1, active compounds read low 0.968 | locus YLR357W, strain rsc2, active compounds read low 1.13 | locus YLR370C, strain arc18, active compounds read low 0.955 | locus YLR384C, strain iki3, active compounds read low 1.03 | locus YMR129W, active compounds read low 1.02 | locus YMR205C, strain PFK2, active compounds read low 0.966 | locus YMR231W, strain pep5, active compounds read low 0.963 | locus YNL209W, strain ssb2, active compounds read low 0.99 | locus YNL248C, strain rpa49, active compounds read low 0.904 | locus YNL322C, strain KRE1 (second series), active compounds read low 1.04 | locus YNR049C, strain mso1, active compounds read low 1 | locus YOR080W, strain dia2, active compounds read low 0.997 | locus YOR265W, strain rbl2, active compounds read low 1.01 | locus YOR270C, strain vph1, active compounds read low 0.808 | locus YPL240C, strain hsp82, active compounds read low 0.997
active: locus YAL026C, strain drs2, active compounds read low 0.907 | locus YDR137W, strain rgp1, active compounds read low 0.501 | locus YDR195W, strain ref2 1.2 [resistant] | locus YDR392W, strain spt3, active compounds read low 0.485 | locus YGL173C, strain kem1, active compounds read low 0.812 | locus YHR142W, strain chs7, active compounds read low 0.839 | locus YJL164C, strain tpk1, active compounds read low 0.899 | locus YJL166W, strain qcr8, active compounds read low 0.894 | locus YKL160W, strain elf1, active compounds read low 0.881 | locus YLR221C, strain rsa3, active compounds read low 0.898 | locus YLR262C, strain YPT6 (second series), active compounds read low 0.532 | locus YLR320W, strain mms22, active compounds read low 0.742 | locus YML120C, strain ndi1, active compounds read low 0.861 | locus YMR058W, strain fet3, active compounds read low 0.869 | locus YMR125W, strain sto1, active compounds read low 1.11 [resistant] | locus YNL071W, strain lat1, active compounds read low 0.792 | locus YOR001W, strain rrp6, active compounds read low 0.86 | locus YOR070C, strain gyp1, active compounds read low 0.9 | locus YOR083W, strain WHI5, active compounds read low 0.85 | locus YOR106W, strain vam3, active compounds read low 0.842 | locus YOR290C, strain snf2, active compounds read low 0.83 | locus YPL051W, strain arl3, active compounds read low 0.817 | locus YPL078C, strain atp4, active compounds read low 0.834 | locus YPL106C, strain sse1, active compounds read low 1.22 [resistant]
